Assay outcomes: PubChem, several laboratories
Neddylation inh – blocks human cullin neddylation | P61081+Q13564 | TR-FRET cullin neddylation, biochemical | inhibition, % at 25 µM | 0.58% of 360,000 active | AID 651699; in the data active means inhibition above about 36%
TLR4-MyD88 BLA – blocks binding of human TLR4 to MyD88; O00206+Q99836; HeLa CL3-4 TLR4/MyD88 BLA complementation, FRET ratio; inhibition, % at 8.4 µM; 0.18% of 200,000 active; AID 861; in the data active means inhibition above about 25%;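 further: 0% = vehicle and 100% = reference inhibitor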
NOD2 RIPK2 PPI – inhibitors of human NOD2-RIPK2 interaction | O43353 | CHO BLA complementation NOD2-RIPK2, CCF4 ratio | inhibition, % at 4.98 µM | 0.38% of 360,000 active | AID 624267; in the data active means inhibition above about 21%;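 further: 0% = vehicle only and 100% = reference blocker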
Target sequence (O43353 whole entry, looked up): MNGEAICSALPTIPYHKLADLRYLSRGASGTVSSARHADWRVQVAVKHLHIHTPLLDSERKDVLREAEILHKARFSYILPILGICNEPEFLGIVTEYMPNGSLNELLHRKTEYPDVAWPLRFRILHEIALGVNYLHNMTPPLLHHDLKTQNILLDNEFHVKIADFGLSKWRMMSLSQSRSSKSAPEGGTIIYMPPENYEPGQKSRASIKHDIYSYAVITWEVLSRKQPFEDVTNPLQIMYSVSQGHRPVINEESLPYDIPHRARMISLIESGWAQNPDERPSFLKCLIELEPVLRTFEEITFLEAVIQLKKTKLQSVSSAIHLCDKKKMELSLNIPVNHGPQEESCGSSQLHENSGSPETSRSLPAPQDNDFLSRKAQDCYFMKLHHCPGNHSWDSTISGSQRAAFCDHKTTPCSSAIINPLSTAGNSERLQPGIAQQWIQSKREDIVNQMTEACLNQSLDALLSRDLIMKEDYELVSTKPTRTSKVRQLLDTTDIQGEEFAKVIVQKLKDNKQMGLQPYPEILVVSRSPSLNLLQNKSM
TLR9-MyD88 block – inhibitors of human TLR9-MyD88 binding; Q9NR96+Q99836; CHO BLA complementation TLR9-MyD88, CCF4 FRET ratio; inhibition, % at 4.98 µM; 0.21% of 340,000 active;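 active means inhibition above the mean over all tested compounds plus 3 SD, cut at about 21% in these data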;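 further: 0% = DMSO only wells and 100% = clavulanate BLA inhibitor control wells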
NPR1 activator – GC-A (human) enzyme activation; P16066; HEK293 GC-A cells, cGMP TR-FRET, EC30 ANP; 0% at EC30 ANP, 100% saturating ANP; activation, % at 10 µM; 0.14% of 370,000 active; in the data active means activation above about 40%
GC-B act – GC-B (human) receptor activation. P20594. HEK293-GC-B cells, CNP EC30, cGMP TR-FRET; 0% at EC30 CNP, 100% saturating CNP. activation, % at 10 µM. 0.11% of 370,000 active;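 active means activation at 10 µM reaching about 35% in either raw or pattern-adjusted values, limit read from the data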
NOD2 RIPK2 conf – NOD2-RIPK2 interaction inhibition confirmed | shares compounds with NOD2 RIPK2 PPI | CHO cells, NOD2-RIPK2 BLA complementation, CCF4 FRET | inhibition, % at 4.98 µM | 70% of 1,200 active | AID 624370;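 active means mean inhibition across replicates above a set limit taken from the earlier primary screen, cut at about 21% in these data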;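 further: 0% = DMSO-only wells and the high end = clavulanate BLA-blocked wells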
NOD2 BLA counter – counter-screen for NOD2-RIPK2 interaction inhibitors: BLA reporter. inhibition, % at 4.98 µM. shares compounds with NOD2 RIPK2 PPI. AID 624371. 57% of 1,200 active. CHO BLA reporter, CCF4 FRET ratio, counterscreen;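 active means mean inhibition above the low-control mean inhibition plus three low-control SD, cut at about 11% in these data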;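 further: 0% = DMSO only wells and 100% = clavulanate high control wells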
* hit, by the source's call; . = not tested or not shown; ! = not active in a repeat. Most compounds without a hit are left out; they make up all but 1.2% or so of the library.

SMILES | Neddylation inh | TLR4-MyD88 BLA | NOD2 RIPK2 PPI | TLR9-MyD88 block | NPR1 activator | GC-B act | NOD2 RIPK2 conf | NOD2 BLA counter
CCOc1ccccc1NC(=O)CSc1ncnc2c1oc1ccccc12 | . | -1 | -17 | -5 | -3 | 3 | . | .
CCN(CC)S(=O)(=O)c1cc(NC(=O)Cn2ncc(Cl)c(Cl)c2=O)ccc1C | -307 | . | 22* | 19 | -2 | 2 | 35* | 9
O=C(Nc1ccc(Cl)cc1)Nc1ccc2c(c1)N1CCN=C1S2 | -3 | 3 | 22* | 9 | -5 | -13 | 36* | 19*
C=CCOc1cccc(C(=O)/C=C2/C(=O)Nc3ccccc32)c1 | -5 | . | 41* | 9 | 3 | -1 | 39* | 4
CC1=CC2C3C(=O)N(c4ccccc4)C(=O)C3C1C(=O)C2(O)C(C)C (configuration not stated) | . | . | . | . | 1 | 5 | . | .
CCCCNc1c(-c2ccc(SC(C)CC)cc2)nc2ccccn12 (configuration not stated) | . | . | 22*! | 10 | 11 | 2 | 20 | 16*
O=C1OCCN1CC(=O)N1CCc2c([nH]c3ccccc23)C1c1ccccn1 (configuration not stated) | 11 | -8 | 22* | -13 | -1 | 1 | -12 | -4
CCCCCCCCN1CCS(=O)(=O)N(Cc2ccc(OC)cc2)C(C(=O)OC)C1 (configuration not stated) | . | . | . | . | -3 | -7 | . | .
Cc1ccc(-c2cc(C(F)F)nc(S(C)(=O)=O)n2)cc1 | -35 | 4 | 23* | 15 | 74* | 1 | 18 | -2
Cc1cccc(C(=O)Nc2nc3ncccn3c2-c2ccc(F)c(F)c2)c1 | . | . | . | . | 0 | 0 | . | .
CCC1CCc2sc(C(=O)Nc3cc(S(=O)(=O)N4CCOCC4)ccc3OC)cc2C1 (configuration not stated) | . | . | . | . | -1 | -2 | . | .
Cc1c(Cl)cccc1-n1nnnc1-c1cccs1 | -6 | 0 | 8 | -3 | -1 | -2 | . | .
CN1CCN(c2ccc(S(=O)(=O)N3CCCCC3)cc2NC(=O)/C=C/c2ccc(Cl)c([N+](=O)[O-])c2)CC1 | -13 | . | 22* | 8 | -6 | -6 | 30* | -10
COc1ccccc1C1C=C(c2ccc(Cl)cc2)Nc2nc(NS(C)(=O)=O)nn21 (configuration not stated) | . | 5 | . | . | . | . | . | .
CCC(=O)N1CCCC(C)(C(=O)Nc2ccc3scnc3c2)C1 (configuration not stated) | 7 | . | 1 | . | -2 | 6 | . | .
C[C@@H](CO)N(Cc1cn(Cc2ccccc2)nn1)S(=O)(=O)c1ccc(F)cc1Br | . | . | . | . | 2 | 3 | . | .
CC(C1=CCCCC1)c1cnn(C)c1 (configuration not stated) | . | . | . | . | 2 | 8 | . | .
O=C(Nc1ccc2nc3n(c(=O)c2c1)CCCCC3)c1c(F)ccc([N+](=O)[O-])c1F | -2 | . | 23* | 11 | 28 | 27 | 23* | -2
Cc1c(OCC(=O)NCc2ccccn2)ccc2c3c(c(=O)oc12)CCCC3 | -12 | . | -1 | -9 | 3 | 0 | . | .
CC(=O)ON=C1C=CC(=C(C#N)c2ccccc2)C=C1 | 3 | . | 26* | . | 6 | 0 | 35* | 8
CC1(c2ccc3ccccc3c2)NC(=O)N(CC(=O)N2CCCC(C(F)(F)F)C2)C1=O (configuration not stated) | 1 | . | 28* | 8 | -1 | 3 | 0 | -2
CN1CCN(c2ccc(S(=O)(=O)N3CCOCC3)cc2NC(=O)CSCc2ccccc2)CC1 | 10 | . | 3 | -3 | -1 | 0 | . | .
Cc1cccc(C)c1NC(=O)CN(C)C(=O)c1ccc(OCc2ccccc2)cc1 | -4 | . | -18 | 4 | 3 | 2 | . | .
Fc1ccc(-[n+]2nc(Nc3ccccc3)sc2-c2c(Cl)cccc2Cl)cc1 | -35 | . | 53* | 18 | -9 | -8 | 42* | 16*
COc1ccc(S[C@]2(C(=O)N3CCOCC3)CC(=O)N(c3ccc(Cl)cc3)[C@@H]2c2ccc(OC)cc2)cc1 | . | . | . | . | -14 | -13 | . | .
SMILES | Neddylation inh | TLR4-MyD88 BLA | NOD2 RIPK2 PPI | TLR9-MyD88 block | NPR1 activator | GC-B act | NOD2 RIPK2 conf | NOD2 BLA counter
CC(=O)Nc1ccc(NC(=O)c2cc(-c3ccc(F)cc3C)n[nH]2)cc1 | 5 | . | 28* | . | -3 | 0 | -21 | -8
Cc1cccc(CS(=O)(=O)c2ncc(Cl)c(C(=O)Nc3c(C)cccc3C)n2)c1 | 1 | . | 67* | 8 | 1 | 4 | 47* | -4
O=C1C=CC(O)(c2cc(=O)c3c(O)cc(O)cc3o2)C=C1 | -18 | -13 | 30* | -2 | 0 | -9 | 21 | 18*
N#CN1CCC(NS(=O)(=O)c2ccc(F)cc2)C1 (configuration not stated) | . | . | . | . | -1 | 0 | . | .
COc1ccc2oc3cc(NCCN(C)C)ccc3c(=O)c2c1 | 28 | . | -12 | . | 14 | 4 | . | .
O=[N+]([O-])/C=C\c1ccc(N2CCOCC2)cc1 | -4 | . | 45* | 5 | 25 | -1 | 43* | -5
CCCCCNC(=O)C(c1ccnc2ccccc12)n1c(=O)c(-c2cc3ccccc3[nH]2)nc2ccccc21 (configuration not stated) | . | . | 51* | . | 0 | 0 | 46* | 67*
O=C(CSc1ccccn1)Nc1nonc1[N+](=O)[O-] | 9 | . | 31* | 15 | 0 | -1 | 13 | 5
NC(=S)N/N=C1/CCSc2ccc3ccccc3c21 | -27 | 0 | 23* | 3 | -8 | -6 | 1 | -2
